From PubChem BioAssay AID488899 (Broad Institute, 2010)
Hit rate of the full screen: of about 330,000 compounds, about 2,800 (0.85%) were called active. Only a selection was taken, and actives are over-represented in it overall. A number with no mark means an inactive call.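 Rule for the calls: active = mean inhibition across replicates of 60% or more, whatever share of single replicates reaches that level; inconclusive = some that reach 60%, reason not given; inactive = mean inhibition across replicates below 60%.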

Test: inhibitors of MITF-dependent TRPM1 promoter reporter, primary screen, cell-based, SK-MEL-5, single point, luciferase (AID 488899)
Conditions: SK-MEL-5 TRPM1 promoter luciferase, 24 h; at 12.5 µM; active compounds read high

| Structure (SMILES) | inhibition |
| --- | --- |
| CN(/N=C/c1ccccc1)C(=S)c1ccccc1 | 1.77% |
| CCOC(=O)/C(=N\Nc1ccccc1[N+](=O)[O-])c1csc(Nc2ccccc2)n1 | -14.3% |
| O=C(c1cccc(S(=O)(=O)N2CCCCCC2)c1)N1CCN(Cc2ccccc2)CC1 | -3.86% |
| CCN(CC)S(=O)(=O)c1cc(C(=O)Nc2cc(S(=O)(=O)N3CCOCC3)ccc2N2CCCC2)ccc1F | 6.91% |
| CCOC(=O)c1ccccc1OC(=O)Oc1ccccc1C(=O)OCC | 24% |
| CCCCCCCCn1c2c(c(=N)c3c1CCC3)CCCC2 | 77.2% (active) |
| CCCOc1ccc(C(=O)CCC(=O)OC(C)C(=O)Nc2ccc(NC(C)=O)cc2)cc1 (stereo not given) | -26% |
| Cc1cccc(NC(=O)c2nc(S(=O)(=O)Cc3ccccc3)ncc2Cl)c1 | 70.8% (active) |
| CC1C(=O)N(Cc2ccccc2)c2ccccc2N1C(=O)c1ccccc1 (stereo not given) | 8.87% |
| CC(C)=CCc1ccc(O)c(=O)cc1C(C)C | 71.6% (active) |
| COc1cc(OC)cc(C(=O)N[C@H](C(=O)NNC(=O)c2ccc(Br)cc2)C(C)C)c1 | 13.3% |
| O=C(c1cc(COc2ccc(F)cc2F)on1)N1CCOCC1 | -44.5% |
| Cc1cccc(/C(N)=N/OC(=O)c2ccccc2Cl)c1 | -7.17% |
| Nc1ccc2[nH]c(=S)sc2c1 | -7.16% |
| N/C(=N\S(=O)(=O)c1ccc(Cl)cc1)N1CCOCC1 | 1.47% |
| COc1ccc(C2=Nn3c(nnc3-c3ccccc3OC)SC2)cc1OC1CCCC1 | 65.9% (active) |
| O=C(NCCc1ccccc1)c1cccc(NC(=O)c2ccccc2)c1 | -26.7% |
| COc1cc(/C=C2\Oc3ccc(C#Cc4ccc(O)cc4)cc3C2=O)cc(OC)c1 | 73.1% (active) |
| Cc1cccc(CS(=O)(=O)c2ncc(Cl)c(C(=O)Nc3ccc(F)cc3)n2)c1 | 41% |
| COc1ccc(S(=O)(=O)N2CCOCC2)cc1NC(=O)Cc1coc2cc(C)ccc12 | 5.65% |
| CC(Oc1ccc(-c2ccccc2)c(F)c1)c1ccn(S(=O)(=O)c2cccc3ccccc23)n1 (stereo not given) | -2.2% |
| S=C(NCCCc1ccccc1)Nc1ccc(Br)cc1 | -6.26% |
| CCOc1ccc(N(C)S(=O)(=O)c2cnc[nH]2)cc1 | 6.77% |

| Structure (SMILES) | inhibition |
| --- | --- |
| Cc1ccc(C(=O)NC(=S)Nc2ccc3[nH]c(=O)[nH]c3c2)cc1C | 3.06% |
| Oc1c(CN2CCN(c3ccc(F)cc3)CC2)cc(Cl)c2cccnc12 | 70.7% (active) |
| COc1ccccc1NC(=O)N(O)C1(C#N)CCCCC1 | -7.2% |
| O=C1CC[C@@H]2CC3(C[C@@H]4CCN1[C@H]24)Nc1cc([N+](=O)[O-])ccc1NC3=NC1CCCCC1 (stereo not given in full) | -4.61% |
| CC[C@]1(O)C[C@@H]2CN(CCc3c([nH]c4ccccc34)[C@@](C(=O)OC)(c3cc4c(cc3OC)N(C)[C@H]3[C@@](O)(C(=O)OC)[C@H](OC(C)=O)[C@]5(CC)C=CCN6CC[C@]43[C@@H]65)C2)C1 | 62.2% (active) |
| O=C(c1ccccc1)N1CCN(c2ccc([N+](=O)[O-])c(NCc3ccco3)c2)CC1 | 5.6% |
| COc1ccc2[nH]c3c(C)c4cc[n+](C)cc4c(C)c3c2c1 | 50.4% |
| O=S1(=O)CCC(NC(=S)SCc2ccccc2Br)C1 (stereo not given) | 75.3% (active) |
| CC1CCN(Cc2nc3c(c(=O)n(C)c(=O)n3C)n2CCc2ccccc2)CC1 | -2.78% |
| FC(F)(F)c1cccc(Cc2noc(CN3CCC(N4CCCCC4)CC3)n2)c1 | 1.26% |
| COc1cc2c(cc1OC)C(C)N(S(=O)(=O)c1cnc(Cl)c(Cl)c1)CC2 (stereo not given) | 76% (active) |
| Cc1cc(C)nc(SCC(=O)N(C)C)n1 | 2.39% |
| Cc1csc(NC(=O)c2ccc(C)s2)n1 | -57.3% |
| CCOC(=O)C1=C(c2ccccc2)NC(=S)NC1c1ccc(Cl)cc1 (stereo not given) | -19% |
| Cc1ccc(OCC(=O)Nc2ccc(NC(=O)c3cccs3)cc2)c(C)c1 | 27.8% |
| O=C(NCC(=O)N1CCCCCCC1)c1ccccc1Cl | -25.1% |
| O=C(NCCc1ccc(C(F)(F)F)cc1)c1ccc2c(c1)OCO2 | -3.11% |
| S=C(NCc1cccnc1)Nc1ccc(Cl)cc1Cl | -6.79% |
| Nc1nonc1-n1nnc(C(=O)N/N=C/c2cc(Br)ccc2O)c1CSC1=NCCS1 | 17.4% |
| Nc1ccc(-n2nncc2-c2ccco2)cc1 | -11.2% |
| CC1CCCCC1NC(=O)/C(C#N)=C/C=C/c1ccccc1[N+](=O)[O-] (stereo not given) | 87% (active) |
| COc1cccc(CNCCc2c[nH]c3ccccc23)c1OCc1ccccc1F | 95.2% (active) |
| COc1cccc(Oc2ccc(N)cc2)c1 | -4.14% |

| Structure (SMILES) | inhibition |
| --- | --- |
| OC(COc1ccc(Br)cc1)CN1CCCC1 (stereo not given) | -0.089% |
| CN(C(=O)c1cc2c(=O)n3ccccc3nc2s1)C1CCCCC1 | -36.7% |
| COC(=O)C1CC2=C(CC(C)(C)CC2=O)N(c2ccccc2)C1=O (stereo not given) | -6.85% |
| C[C@H](CO)N1C[C@H](C)[C@H](CN(C)CC2CC2)Oc2ccc(NC(=O)CCN3CCOCC3)cc2C1=O | -4.39% |
| CCC1=C(OC(=O)N(CC)CC)N2C(=O)OC(=NCCc3c[nH]c4ccccc34)[C@]2(C)[C@H]2C1=CC[C@H]1C(=O)N(CC)C(=O)[C@H]12 | 1.76% |
| CCCC(O)(c1ccccc1)C(c1ccccc1)c1ccccn1 (stereo not given) | 4.1% |
| COc1cc2c(cc1OC)CN(C(=O)c1cc(S(=O)(=O)N3CCCCC3)ccc1Cl)CC2 | 10.9% |
| CCCc1nc2c(c(=O)c3ccccc3n2C)c(=O)n1C1CCCCCC1 | 73.5% (active) |
| O=C(O)CCCCCNc1ncnc2ccc(Br)cc12 | 1.66% |
| CC(C)(C)c1cc(C(=O)N/N=C/c2ccc([N+](=O)[O-])s2)n[nH]1 | 85.1% (active) |
| COc1cccc2c1C(=O)c1c(O)c3c(c(O)c1C2=O)CC(O)(C(C)=NNC(=O)c1ccc(Cl)c(Cl)c1)CC3OC1CC(N)C(O)C(C)O1 (stereo not given) | 82.2% (active) |
| Nc1nc(SCC(=O)N2CCN(S(=O)(=O)c3ccc(Cl)cc3)CC2)n[nH]1 | -2.96% |
| CCCOc1ccc(/C=N/NC(=O)C2CC2)c(OCCC)c1 | -7.21% |
| O=C(c1ccc2c(c1)N(Cc1ccc(F)cc1)C(=O)c1ccccc1S2(=O)=O)N1CCN(c2ccccn2)CC1 | 7.75% |
| Cc1c(Cl)c([N+](=O)[O-])nn1Cc1ccc(C(=O)N/N=C\c2cc(Cl)ccc2O)o1 | 65.8% (active) |
| COc1ccc(CC(=O)NC2CCSc3ccccc32)cc1OC (stereo not given) | 3.11% |
| O=C(Nc1ccc(-c2csc(Nc3cccc(C(F)(F)F)c3)n2)cc1)c1cccc(C(F)(F)F)c1 | -14.9% |
| Cc1nc(N)nc(Cl)c1CCC1OCCO1 | -7.11% |
| Cc1ccc(-c2csc(NC3OC(=O)c4ccccc43)n2)cc1 (stereo not given) | 31.3% |
| C=CCc1cccc2cc(C(=O)NC3CCCC3)c(=O)oc12 | -16% |
| C=C(C)C(=O)Nc1cccc(C2=NOC3(C2)C[C@H](C(N)=O)N(C(=O)C(c2ccccc2)c2ccccc2)C3)c1 (stereo not given in full) | 0.48% |
| CC1(C)CC(N2CCN(C(c3ccccc3)c3ccccc3)CC2)=CC(=[N+]2CCCCC2)C1 | 94% (active) |
| C=C(C)C(=O)O[C@H]1C/C(C)=C\C(=O)/C=C(\C)[C@H](O)[C@@H]2OC(=O)C(=C)[C@@H]21 | 85.9% (active) |

| Structure (SMILES) | inhibition |
| --- | --- |
| COc1ccc(C(C[N+](=O)[O-])n2nc(C)cc2C)cc1 (stereo not given) | 27.2% |
| O=C(Cn1cnc2ccccc2c1=O)NCC1COc2ccccc2O1 (stereo not given) | -4.59% |
| CC(C)(C)c1ccc(OC2=CS(=O)(=O)c3ccccc32)cc1 | -25.6% |
| CCCCN1CC(COCc2ccccc2)OCCS1(=O)=O (stereo not given) | 6.74% |
| Fc1ccccc1/C=N/Nc1cc(N2CCCCC2)ncn1 | -35% |
| CN(CC(=O)Nc1ccc(F)c(F)c1F)C(=O)Cn1cnc2c1c(=O)n(C)c(=O)n2C | -2.69% |
| COc1ccccc1NC(=O)CCC(=O)N1CC(C)Oc2ccc(C)cc21 (stereo not given) | -0.622% |
| CCN(CC)S(=O)(=O)c1ccc(Cl)c(NC(=O)c2ccncc2)c1 | 0.4% |
| Cc1ccc(CN2CCN(c3ncccn3)CC2)c(C)c1 | 4.53% |
| CCCCCN(C(=O)NC(=O)Nc1ccccc1C)S(C)(=O)=O | 4.88% |
| O=C(CCl)Nc1cccc(CP(=O)(c2ccccc2)c2ccccc2)c1 | 5.96% |
| O=C(N/N=C\c1ccc(Br)cc1)c1ccc(Cn2cccn2)o1 | -24.2% |
| Cn1c2ccccc2c2c(C(=O)N3CCN(c4ccc(F)cc4)CC3)cn(C3CCCC3)c(=O)c21 | -8.48% |
| COc1ccc(C(=O)N[C@H](C(=O)NCc2ccccc2)C(C)C)cc1 | 9.58% |
| Oc1ccccc1CN1CCN(C(c2ccccc2)c2ccccc2)CC1 | 5.95% |
| CC1CCCN(CC(O)COCc2ccccc2)C1 (stereo not given) | -13.7% |
| COCC(=O)Nc1c(C(=O)N2CCCC2)oc2ccccc12 | -5.06% |
| C#CCOCCOCCOCCNc1nc(N2CCOCC2)nc(N2CCN(C(=O)[C@H](Cc3ccc(O)cc3)n3cc(CCO)nn3)CC2)n1 | 4.74% |
| CC1CC(C)CN(CC(=O)N2c3ccccc3CCc3ccccc32)C1 (stereo not given) | -0.982% |
| Cc1ccc2c(O)c(Cc3ccccc3)c(=O)[nH]c2n1 | 2.8% |
| Cc1ccccc1-c1n[nH]c(=S)n1/N=C/c1ccc(-c2ccccc2Br)o1 | 10.7% |
